Assay outcomes from PubChem BioAssay.
KCNQ2 block – blocks the rat KCNQ2 potassium channel. O88943. CHO-K1 KCNQ2, FluxOR thallium flux, 20 min; hits give low values. B-score at 10 µM. hit rate 1.1% among 310,000;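 active means fluorescence ratio B-score at most minus 3 library SDs, with starting brightness B-score within 2 library SDs, cut at about -5.5 in these data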
Target sequence (O88943 whole entry, looked up): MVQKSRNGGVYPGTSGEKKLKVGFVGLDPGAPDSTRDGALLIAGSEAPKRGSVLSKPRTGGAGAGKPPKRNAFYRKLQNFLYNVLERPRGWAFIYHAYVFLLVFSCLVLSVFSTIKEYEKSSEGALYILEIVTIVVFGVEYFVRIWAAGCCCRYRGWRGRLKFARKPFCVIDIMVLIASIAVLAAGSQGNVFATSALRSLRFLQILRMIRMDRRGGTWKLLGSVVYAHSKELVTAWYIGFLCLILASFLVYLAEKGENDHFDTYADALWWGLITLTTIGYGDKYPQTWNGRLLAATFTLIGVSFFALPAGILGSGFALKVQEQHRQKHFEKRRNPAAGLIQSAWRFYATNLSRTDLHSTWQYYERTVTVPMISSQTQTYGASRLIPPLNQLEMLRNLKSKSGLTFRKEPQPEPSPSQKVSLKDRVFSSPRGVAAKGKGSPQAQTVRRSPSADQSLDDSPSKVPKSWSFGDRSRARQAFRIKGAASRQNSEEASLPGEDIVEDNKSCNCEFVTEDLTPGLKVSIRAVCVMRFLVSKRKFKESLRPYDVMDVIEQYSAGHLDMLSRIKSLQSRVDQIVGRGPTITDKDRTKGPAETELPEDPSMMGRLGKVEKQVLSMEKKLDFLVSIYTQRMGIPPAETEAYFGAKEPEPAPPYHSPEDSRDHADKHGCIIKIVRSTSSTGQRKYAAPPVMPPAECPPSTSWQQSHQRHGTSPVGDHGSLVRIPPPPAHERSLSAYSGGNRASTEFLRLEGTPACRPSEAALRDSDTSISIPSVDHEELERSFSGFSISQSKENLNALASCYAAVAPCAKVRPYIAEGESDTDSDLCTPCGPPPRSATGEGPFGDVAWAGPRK
KCNQ2 enhance – enhances the rat KCNQ2 potassium channel | B-score at 10 µM | O88943 | CHO-K1 KCNQ2, FluxOR thallium flux fluorescence; hits give high values | hit rate 0.54% among 310,000;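 active means fluorescence ratio B-score at least 3 SD of library B-scores, with initial fluorescence B-score within 3 of them, cut at about 5.3 in these data; same plate scores as AID 2156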;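 further: B-score of peak minus minimum over baseline fluorescence ratio after K+ and Tl+ stimulus; positive B-score means potentiation of KCNQ2 with more thallium influx and brighter signal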
A number is an active result; 0 = inactive; - = not tested or not shown. Only some compounds are listed: those with a hit (about 1.6% of all), similar ones and a draw of the others.

SMILES | KCNQ2 block | KCNQ2 enhance
CN(CCOc1ccccc1)CC(=O)Nc1ccc([N+](=O)[O-])cc1Cl | 0 | -
COC(=O)C1=C(CCc2ccccc2)NC(=O)NC1c1ccc([N+](=O)[O-])cc1 (centres undefined) | 0 | 0
COc1ccc2oc(C(=O)N(C)Cc3ccc4c(c3)OCCO4)c(C)c2c1 | -6.71 | 0
CN(CCc1ccccc1)C(=O)CCc1nnc(Cc2ccc3c(c2)OCO3)o1 | 0 | 0
O=C(CCCNC(=O)c1ccc(Cl)cc1)NCc1ccccc1F | 0 | 0
O=C(c1ccc(CS(=O)c2ccccc2Cl)o1)N1CCN(c2ccccc2)CC1 (centres undefined) | 0 | -
CNc1ccc(Br)cc(C(=O)/C=C/c2cc(OC)ccc2OC)c1=O | 0 | -
COc1cccc(NC(=O)C2CCCCC2)c1 | 0 | 0
CCOc1ccccc1NC(=O)c1ccccc1-c1nc(-c2ccccc2)no1 | 0 | -
COc1cccc(C(=O)Nc2cccc3ccccc23)c1OC | -6.19 | 0
CCN(CCNC(=O)C1CCCN(Cc2nc(-c3ccc(OC)cc3)oc2C)C1)c1ccccc1 (centres undefined) | -8.7 | 0
CCN(CC)C(=O)CSc1nc2ccc(NC(=O)CSc3nccn3C)cc2s1 | 0 | 0
Cc1cc(C)n2nc(NCc3cccc(Br)c3)nc2n1 | -6.7 | 0
CSCC(=O)N1CCc2ccc(NC(=O)c3ccccc3Cl)cc2C1 | 0 | -
CC1CCCCC12NC(=O)N(CC(=O)NC1CCCc3ccccc31)C2=O (centres undefined) | 0 | -
COc1cccc(/C=N/n2c(=S)n(C)c3cc(C)c(C)cc32)c1OC | -6.13 | 0
O=C(O)CC1(CC(=O)Nc2ccc(Br)cc2)CCCCC1 | -7.6 | 0
CCC(=O)N1c2ccc(S(=O)(=O)NCCc3ccc(OC)c(OC)c3)cc2CC1C (centres undefined) | 0 | -
O=C(O)c1cc(N/N=C/C(Cl)=C/c2ccccc2)ccc1Cl | 0 | 5.3
CCOc1cc(C(=O)CSc2nnc(CNc3ccc(Cl)cc3)o2)ccc1NC(=O)CC | 0 | 6.18
O=C(c1cnc(N2CCN(c3ccccn3)CC2)c2ccccc12)N1CCN(c2cccc(Cl)c2)CC1 | -7.9 | 0
O=[N+]([O-])c1ccc2nnn(O)c2c1 | 0 | 0
CCOC(=O)N1CCN(C(=O)c2ccc(OC(C)=O)cc2)CC1 | 0 | -
O=C(CC1C(=O)N(c2ccccc2)C(=S)N1c1ccccc1)c1ccc(Br)cc1 (centres undefined) | -6.4 | 0
Cc1occc1-c1nnc(SCC(=O)Nc2ccccc2-c2ccccc2)n1C | 0 | 0
SMILES | KCNQ2 block | KCNQ2 enhance
CS(=O)(=O)Nc1ccc(C(=O)NCc2ccco2)cc1 | 0 | -
C/C(=C\C(=S)Nc1ccccc1)Nc1cccc2ccccc12 | 0 | -
Cc1c(Cl)cccc1NC(=O)C1Cc2ccccc2CN1C(=O)c1ccccc1 (centres undefined) | -7.88 | 0
COc1ccc(N2CCOCC2)c(NC(=O)COc2cccc(C)c2C)c1 | 0 | -
COC(=O)C1=C(C(=O)OC)SC(=C2C(=S)C(C)(C)N(C(=O)C(C)C)c3ccccc32)S1 | 0 | -
CCSc1nc2sc3c(c2c(=O)[nH]1)CC(C)(CC)OC3 (centres undefined) | 0 | -
COC(=O)C1(C)NC(c2ccccc2C)C2C(=O)N(c3ccccc3)C(=O)C21 (centres undefined) | 0 | 0
O=c1c2ccccc2[nH]c(=S)n1CCC1=CCCCC1 | 0 | 8.4
CCOc1cc(NC(=O)c2cccs2)c(OCC)cc1NC(=O)CCC(=O)NCC1CCCO1 (centres undefined) | 0 | 0
CN(Cc1nccs1)C(=O)C1CCC(=O)N(CCCc2ccccc2)C1 (centres undefined) | 0 | -
CCN(CCO)c1ccc(NC(=S)Nc2cccc(S(=O)(=O)N(C)C)c2)cc1 | -6.73 | 0
CCOC(=O)CC1(NC(=O)c2cc(COc3c(F)cccc3F)on2)CCCCC1 | -5.7 | 0
Cc1occc1-c1nnc(SCC(=O)c2ccc(F)cc2)n1Cc1ccco1 | 0 | -
COc1ccc(S(=O)(=O)N2Cc3ccccc3CC2C(=O)Nc2ccc3c(c2)OCO3)cc1 (centres undefined) | 0 | -
Cc1ccc(COc2ccsc2C(=O)NN)cc1 | 0 | -
CN1CCN(c2nnc(-c3ccccc3)c(-c3ccccc3)n2)CC1 | 0 | 0
Cc1ccc(S(=O)(=O)c2c(C)nn(C(C)(C)C)c2OC(=O)C2CCCC2)cc1 | 0 | -
O=C(NC1CCCCC1)c1ccc(-c2cccc([N+](=O)[O-])c2)o1 | 0 | -
CC(Oc1ccc2ccc(=O)oc2c1)C(=O)c1ccccc1 (centres undefined) | 0 | 0
O=C(CN(C(=O)c1csnn1)c1cccc2ccccc12)NC1CCCC1 | 0 | 0
Cc1cc(Oc2ccc(C)c(Cl)c2)nc(SCC(=O)c2ccccc2)n1 | 0 | 6.98
CC1=CC(C)(C)N2C(=O)C3(SCC(=O)N3c3ccc(F)cc3)c3cc(C)cc1c32 (centres undefined) | -6 | 0
COC(CNC(=O)CN1CCN(Cc2ccccc2F)C1=O)OC | 0 | 0
CN(C)c1nc(Oc2ccc(N)cc2)nc(N(C)C)n1 | 0 | -
CC(C)CC(=O)NC(Nc1ccccc1F)C(Cl)(Cl)Cl (centres undefined) | 0 | -
SMILES | KCNQ2 block | KCNQ2 enhance
CN(C)C(=O)c1c2c(nc3ccccc13)CCCC2 | 0 | 0
CCCCNC(=S)N/N=C/C1=CCC2CC1C2(C)C (centres undefined) | 0 | 5.43
O=C(CSc1n[nH]c(=O)[nH]c1=O)N/N=C/c1ccccc1O | 0 | 0
CC(C)CN1CCNC(=O)C1CC(=O)NCc1cnn(-c2cccc(F)c2)c1 (centres undefined) | 0 | 0
Cc1onc(-c2ccccc2)c1C(=O)NCc1ccccc1F | 0 | 0
O=S(=O)(Nc1cccc(-c2cn3c(n2)SCC3)c1)c1ccccc1 | 0 | -
CCc1nn(C(C)C(=O)N2CC(C)CC(C)C2)c(=O)c2cc3occc3n12 (centres undefined) | -8.1 | 0
CNc1nc(-c2ccccc2)cc(C)c1S(C)(=O)=O | 0 | 0
CCOC(=O)C1CCN(c2ccccc2CN2CCN(c3ccccc3OCC)CC2)CC1 | -7.18 | 0
CC1(c2ccc(OC(F)F)cc2)NC(=O)N(/N=C/c2c(O)ccc3ccccc23)C1=O (centres undefined) | 0 | -
O=C(CCCn1cc([N+](=O)[O-])cn1)N1CCCCC1 | 0 | -
COc1ccc(-c2nc(CN3CCCC(C(=O)NC4CCCC4)C3)c(C)o2)cc1 (centres undefined) | 0 | -
COc1ccc(C(=S)N2CCOCC2)cc1OS(=O)(=O)c1ccccc1[N+](=O)[O-] | -6.72 | 0
O=C(CCn1nc(-c2ccccc2)ccc1=O)N1CCN(c2ccccn2)CC1 | 0 | 0
Cc1ccc2[nH]c(=O)c(COC(=O)c3cccs3)cc2c1 | 0 | 0
COc1ccc(C2C(C#N)=C(N)N(c3sc4c(c3C#N)CCCC4)C3=C2C(=O)CC(C)(C)C3)cc1 (centres undefined) | 0 | -
CCc1ccc2c(c1)C1(C(=O)N2)N2CCCC2C(C(=O)c2ccc3ccccc3c2)C12C(=O)Nc1ccccc12 (centres undefined) | 0 | 0
OC(CNCc1ccc(F)cc1)(c1ccc(F)cc1)c1ccc(F)cc1 | 0 | -
CCN1C(=O)CC(NC2CCN(C(=O)c3ccc(F)cc3)CC2)C1=O (centres undefined) | 0 | 0
Cc1cccc(CCNS(=O)(=O)c2ccc3c(c2)CCN3C(=O)CCC(=O)O)c1 | 0 | -
CC1(C)CC(=O)C(C(C2=C(O)CC(C)(C)CC2=O)c2cccnc2)C(=O)C1 (centres undefined) | 0 | 0
COc1c(C(=O)Nc2ccccc2N2CCOCC2)cc2ccccc2c1Br | -7.47 | 0
Cc1nnsc1C(=O)Nc1ccc(S(=O)(=O)N2CCCC(C)C2)cc1 (centres undefined) | 0 | 0
